HP1b chromo inh: HP1-beta chromodomain-methylated histone interaction inhibition; hit rate 0.56% among 390,000; Potency, µM (doses to about 114 µM), for inactives: top-dose activity change, negative = inhibition, hits mostly inhibitors; P83916; AlphaScreen HP1-beta / biotin-H3K9me3 peptide binding; note: nearly all actives have a fitted effect of over 70% in size
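HP1-beta protein (50 nM final) preincubated 30 min at room temperature with biotinylated H3(1-18)K9me3 peptide (50 nM) in PBS pH 7.4, 0.01% Tween-20, then compound added for 30 min. AlphaScreen streptavidin donor/nickel chelate acceptor beads (10 ug/mL final), 30 min dark, luminescence read.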
JMJD2A Tudor: blocks the human JMJD2A Tudor domain | AlphaScreen JMJD2A-Tudor / H3K4me3 peptide binding | hit rate 4.4% among 390,000 | AID 504339 | Potency, µM (highest dose often 114 µM), for inactives: at the top dose activity change, negative = inhibition, most hits filed as inhibitors | O75164; note: % is set by controls: 0 for no effect and ±100 for the full control effect; nearly all actives have a fitted effect of over 50% in size
G9a block: inhibitors of human histone lysine methyltransferase G9a; hit rate 8.8% among 350,000; G9a H3K9 monomethylation, AlphaScreen, 2 h; Q96KQ7; Potency, µM (titrated, usually from 102 µM), inactives show top-dose activity, negative = inhibition, actives largely listed as inhibitors; note: % is set by controls: 0 for no effect and ±100 for the full control effect; nearly all actives have a fitted effect of over 75% in size
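G9a (20 nM) preincubated 15 min RT with compounds, then 500 nM biotinylated H3K9 peptide and 20 uM SAM added; 2 h RT reaction. Monomethyl-H3K9 product detected by AlphaScreen with anti-H3K9me1 antibody, streptavidin donor and anti-rabbit IgG acceptor beads.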
L3MBTL1 block: inhibitors of human L3MBTL1; AlphaScreen L3MBTL1–H3K9me1 peptide binding; Q9Y468; hit rate 0.66% among 230,000; AID 485360; Potency, µM (doses to about 57.1 µM), for the others: top-dose activity, negative = inhibition, actives largely listed as inhibitors; note: % is set by controls: 0 for no effect and ±100 for the full control effect; nearly all actives have a fitted effect of over 60% in size
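L3MBTL1 (50 nM) pre-complexed 30 min with biotinylated H3(1-15)K9me1 peptide (75 nM), then compounds added for 30 min at room temperature; AlphaScreen streptavidin donor/nickel chelate acceptor beads (10 ug/mL final) read after 30 min dark incubation.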
Sfp PPTase inh: Sfp phosphopantetheinyl transferase inhibition; hit rate 3.5% among 310,000; Potency, µM, for the others: largest response in the series, negative = inhibition, actives largely listed as inhibitors; AID 1490; Biochemical Sfp PPTase activity, qHTS;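 note: the enzyme is Sfp with the accession as filed and its product quenches rhodamine fluorescence; 0% = enzyme reaction without inhibitor and -100% = no enzyme wells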
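After 15 min at room temperature with compound, 15 nM Sfp received 5 uM rhodamine-CoA plus 12.5 uM BHQ-2-ybbR (50 mM Hepes pH 7.6, 10 mM MgCl2). Rate came from the fluorescence difference over 30 min, ex 525/em 598 nm.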
BAZ2B inh: blocks human BAZ2B; Q9UIF8; AlphaScreen BAZ2B-H3K14Ac peptide displacement; Potency, µM (series often up to 114 µM), for inactives: top-dose activity change, negative = inhibition, actives largely listed as inhibitors; hit rate 4.4% among 360,000; note: % is set by controls: 0 for no effect and ±100 for the full control effect; nearly all actives have a fitted effect of over 60% in size
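Compounds, titrated to a top concentration of 110 uM, were incubated 30 min at room temperature with preformed BAZ2B/acetyl-K14 H3 peptide complex (50 nM each). Proximity signal was measured by AlphaScreen after 20 min with beads.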
* hit, by the source's call; ? = inconclusive; nt = no result shown; [ ] = another dose, or the depositor's remark. An excerpt weighted towards active compounds, which were near 12% of everything screened. Calls come from the whole dose curve; as a rule, active = well fitted curve in the direction sought with a large enough effect; inconclusive = small, poorly fitted or top-dose-only effect, or another doubt; inactive = no such curve, though single readings can be large; an effect the other way counts as inactive or inconclusive. Potency is the fitted concentration of half-maximal effect.

SMILES | HP1b chromo inh | JMJD2A Tudor | G9a block | L3MBTL1 block | Sfp PPTase inh | BAZ2B inh
COCCN(C(=O)C1CC1)c1nnc(-c2ccc(C)cc2)s1 | 29% | 2% | 8%[59 µM] | 10% | 6% | 5%
CCCCNC(=S)NCCCN(Cc1ccc(Cl)c(Cl)c1)c1ccc(Br)cn1 | nt | -30% | nt | nt | nt | nt
CCOC(=O)C1CCCN(CC(O)COc2ccccc2C(C)=O)C1 (stereo unspecified) | 6% | -18% | ? | nt | 8% | -4%
O=C(COC(=O)c1ccccc1[N+](=O)[O-])Nc1nnc(-c2ccccc2)o1 | 58% | ? | -9% | 15% | nt | ?
CC1CCCN(CCSc2ccc(Cl)cc2)C1 (stereo unspecified) | ? | ? | 11µM* | 2% | 5% | -36%
CC(O)CN(CCC(N)=O)CCC(N)=O (stereo unspecified) | -27% | ? | 35µM* | 6% | -14% | 56µM*
COc1cccc(N2CCN(C(=O)c3cc4c(s3)-c3c(C)cccc3OC4)CC2)c1 | 49% | -5% | 6%[59 µM] | nt | nt | -11%
CC(/C=N\Nc1nnc2c(n1)[nH]c1c(C)cccc12)=C\c1ccco1 | 19% | -19% | 18%[59 µM] | 4% | -5% | -4%
COc1cccc(C(=O)NCCS(=O)(=O)N2CCC3(CC2)OCCO3)c1 | 32% | -3% | 16µM* | -1% | nt | 6%
Oc1ccc2ccccc2c1C=NC12CN3CCN(CN(C3)C1)C2 | ? | 79µM* | ? | -10% | ? | ?
COc1ccc2cc(C(=O)C3CCCN(C(=O)c4cccnc4)C3)ccc2c1 (stereo unspecified) | 31% | -11% | ? | nt | 1% | -21%
CCOC(=O)C1CCCCN1Cc1ccc(F)c(Br)c1 (stereo unspecified) | ? | ? | 22µM* | nt | 63µM* | 12%
Cc1sc2c(c1C)CN(C(C)(C)C)CN2C(=O)c1ccccc1 | 22% | -2% | 50µM* | nt | -7% | ?
Cc1cccc(C)c1NC(=O)C1c2cccc[n+]2CC(=O)N1Cc1cccs1 (stereo unspecified) | 29% | -6% | 50µM* | nt | 13% | nt
CCOc1ccc(S(=O)(=O)N(CC)CC(=O)NCc2cccnc2)cc1C | 33% | 6% | 18% | nt | 22% | -15%
O=C(O)c1cc(S(=O)(=O)N2CCOCC2)ccc1N1CCCCC1 | 24% | -2% | 6% | 5% | 26% | -2%
Cc1ccc(/C=C2\SC(=O)N(CCNC(=O)C3CSC4(C)CCC(=O)N34)C2=O)cc1 (stereo unspecified) | 13% | -18% | 35µM* | 13% | nt | -24%
Cc1cc(NC(=O)CSCC(=O)Nc2ccccc2N2CCCCC2)no1 | 24% | -8% | ? | 12% | nt | 1%
CN(C)c1ccc(/C=C2/C=C(c3ccc4c(c3)CCCC4)OC2=O)cc1 | ? | 2.5µM* | -17%[59 µM] | nt | -3% | ?
CC(=O)N1CCOc2ccc(S(=O)(=O)NCCc3cccc(C)c3)cc21 | 68% | -4% | -2% | nt | 6% | -25%
CCCCOC(=O)c1cc(-c2ccc(/C=N/n3cnnc3)o2)ccc1Cl | -4% | 56µM* | nt | nt | nt | nt
CCN(CC)CCOc1ccc2c(c1)C(=NO)c1cc(OCCN(CC)CC)ccc1-2 | -7% | -27% | ? | -3% | 4% | 8%[57.1 µM]
Cc1c(CCC(=O)NCc2ccc(F)cc2)c(=O)oc2cc(O)ccc12 | 74% | -3% | 20%[59 µM] | nt | nt | 26%
CN1CCN(c2ccc(NC(=S)NC(=O)/C=C/c3ccco3)cc2)CC1 | -21% | ? | 45µM* | nt | -23% | ?
CN(C)c1ccc(CN(Cc2ccco2)C(=O)c2ccc(F)cc2)cc1 | ? | 45µM* | 13µM* | nt | nt | 35µM*
COc1ccc(CNc2ncncc2-c2ccc(N(C)C)cc2)c(OC)c1 | nt | nt | -1%[0.501 µM] | nt | 79µM* | nt
COc1cc(/C=N/S(=O)(=O)CCc2ccccc2)ccc1O | 19% | -10% | 13%[59 µM] | -5% | 27% | -4%
CCOc1cc(-c2nnc(SCC(=O)NCc3ccc(C)cc3)nc2-c2ccc(OC)c(OCC)c2)ccc1OC | 15% | -28% | 10µM* | nt | nt | 56µM*
CC(=O)c1sc(Nc2cccc3ccccc23)nc1C | 4% | -32% | nt | nt | nt | nt
COc1cccc(NC(=O)COC(=O)COc2ccccc2[N+](=O)[O-])c1 | 5% | -28% | -12%[59 µM] | -11% | 5% | -33%
